According to PMC7862700, “An all-to-all approach to the identification of sequence-specific readers for epigenetic DNA modifications on cytosine”:

Columns and labels:
Test in all cases: DAPPL (digital affinity profiling via proximity ligation, sequencing); 10 mM Tris-HCl pH 7.5, 50 mM NaCl, 1 mM DTT, 4% glycerol, room temperature, 30 min; GST-TFs on glutathione beads, 16-mer random dsDNA library, 0.1% formaldehyde crosslink after washing; high values mean tight binding
Details in all cases: protein: recombinant; tags: N-terminal GST; dsDNA, one strand shown
ERF = target: T1, ERF (Homo sapiens, UniProt P50548 1-548)
T1 sequence: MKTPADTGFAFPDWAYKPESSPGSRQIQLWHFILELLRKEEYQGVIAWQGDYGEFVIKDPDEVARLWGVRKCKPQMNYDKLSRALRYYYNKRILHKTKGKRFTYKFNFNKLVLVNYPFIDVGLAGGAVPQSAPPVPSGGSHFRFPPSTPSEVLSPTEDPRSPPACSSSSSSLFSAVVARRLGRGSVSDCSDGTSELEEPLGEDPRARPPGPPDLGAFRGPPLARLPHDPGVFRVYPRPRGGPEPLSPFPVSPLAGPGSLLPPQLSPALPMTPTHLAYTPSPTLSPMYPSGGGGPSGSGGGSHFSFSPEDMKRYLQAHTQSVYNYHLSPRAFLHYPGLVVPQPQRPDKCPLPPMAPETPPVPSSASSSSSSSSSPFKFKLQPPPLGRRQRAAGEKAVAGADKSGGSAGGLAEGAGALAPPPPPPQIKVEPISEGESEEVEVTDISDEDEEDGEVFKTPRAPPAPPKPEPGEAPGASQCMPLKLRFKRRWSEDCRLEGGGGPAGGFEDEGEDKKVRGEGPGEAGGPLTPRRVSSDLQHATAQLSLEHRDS
How it was run: (§1)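 Binding signal is given per hexamer as its read frequency for a factor divided by its frequency in the tag-only sample. GST-fused human transcription factors were expressed in yeast, captured on glutathione beads, barcoded with DNA and pooled with that sample, then incubated with 200 nmole of a 16-mer random double-stranded DNA library in Tris/NaCl/DTT/glycerol buffer for 30 min at room temperature. The pools were then washed, crosslinked, proximity-ligated, amplified by PCR and sequenced on an Illumina NextSeq500.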

ETV3L = target: T2, ETV3L (Homo sapiens, UniProt Q6ZN32 1-361)
T2 sequence: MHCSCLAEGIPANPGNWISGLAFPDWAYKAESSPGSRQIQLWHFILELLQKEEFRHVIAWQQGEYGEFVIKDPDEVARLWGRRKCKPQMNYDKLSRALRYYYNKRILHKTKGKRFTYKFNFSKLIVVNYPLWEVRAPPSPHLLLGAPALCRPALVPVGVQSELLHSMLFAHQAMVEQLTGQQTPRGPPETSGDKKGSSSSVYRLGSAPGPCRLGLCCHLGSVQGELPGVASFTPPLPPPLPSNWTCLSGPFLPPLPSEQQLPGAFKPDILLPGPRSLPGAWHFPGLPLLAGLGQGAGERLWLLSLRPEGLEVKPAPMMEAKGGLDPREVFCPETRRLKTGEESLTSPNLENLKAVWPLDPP
How it was run: as §1

ETS2 = target: T3, ETS2 (Homo sapiens, UniProt P15036 1-469)
T3 sequence: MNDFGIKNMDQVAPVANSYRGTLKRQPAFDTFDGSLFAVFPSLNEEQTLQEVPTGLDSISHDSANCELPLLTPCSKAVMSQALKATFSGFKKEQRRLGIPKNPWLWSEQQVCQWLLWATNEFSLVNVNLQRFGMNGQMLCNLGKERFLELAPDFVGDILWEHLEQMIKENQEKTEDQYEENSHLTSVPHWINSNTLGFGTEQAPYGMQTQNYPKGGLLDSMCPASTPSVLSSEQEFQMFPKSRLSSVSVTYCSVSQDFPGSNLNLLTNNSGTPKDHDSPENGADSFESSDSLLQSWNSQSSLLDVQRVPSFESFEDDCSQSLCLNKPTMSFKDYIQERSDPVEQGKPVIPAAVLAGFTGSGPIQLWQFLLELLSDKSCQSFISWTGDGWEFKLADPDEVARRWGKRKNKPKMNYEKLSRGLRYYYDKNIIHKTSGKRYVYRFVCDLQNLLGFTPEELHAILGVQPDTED
How it was run: as §1

SPDEF = target: T4, SPDEF (Homo sapiens, UniProt O95238 1-335)
T4 sequence: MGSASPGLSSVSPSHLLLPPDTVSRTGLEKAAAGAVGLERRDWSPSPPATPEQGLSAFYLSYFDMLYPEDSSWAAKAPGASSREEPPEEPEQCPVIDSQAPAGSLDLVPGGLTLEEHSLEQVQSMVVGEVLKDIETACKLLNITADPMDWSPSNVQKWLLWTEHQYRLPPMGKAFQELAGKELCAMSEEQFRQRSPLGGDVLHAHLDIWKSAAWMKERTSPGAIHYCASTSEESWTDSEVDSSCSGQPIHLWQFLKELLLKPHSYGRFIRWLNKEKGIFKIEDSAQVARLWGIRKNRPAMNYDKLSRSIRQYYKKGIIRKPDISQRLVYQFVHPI
How it was run: as §1

ETV7 = target: T5, ETV7 (Homo sapiens, UniProt Q9Y603 1-341)
T5 sequence: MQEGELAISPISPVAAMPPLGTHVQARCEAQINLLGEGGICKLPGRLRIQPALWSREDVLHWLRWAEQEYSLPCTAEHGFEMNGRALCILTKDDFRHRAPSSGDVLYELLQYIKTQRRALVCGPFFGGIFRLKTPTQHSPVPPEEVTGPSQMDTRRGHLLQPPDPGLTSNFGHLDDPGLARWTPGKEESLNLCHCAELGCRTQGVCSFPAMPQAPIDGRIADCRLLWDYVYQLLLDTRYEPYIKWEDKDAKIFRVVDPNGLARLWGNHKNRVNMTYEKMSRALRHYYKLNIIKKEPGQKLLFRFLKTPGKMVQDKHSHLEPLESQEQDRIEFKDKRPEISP
How it was run: as §1

ELF5 = target: T6, ELF5 (Homo sapiens, UniProt Q9UKW6-2 1-255)
T6 sequence: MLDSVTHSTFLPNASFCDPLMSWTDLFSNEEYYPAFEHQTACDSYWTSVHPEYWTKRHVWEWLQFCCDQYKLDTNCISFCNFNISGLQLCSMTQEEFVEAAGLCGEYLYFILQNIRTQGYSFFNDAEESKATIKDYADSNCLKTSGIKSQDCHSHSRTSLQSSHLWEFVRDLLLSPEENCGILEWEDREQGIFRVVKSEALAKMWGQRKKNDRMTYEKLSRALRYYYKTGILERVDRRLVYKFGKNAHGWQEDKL
How it was run: as §1

ETV6 = ETV6 (Homo sapiens, UniProt P41212 1-452)
How it was run: as §1

ETV3 = target: T7, ETV3 (Homo sapiens, UniProt P41162-2 1-143)
T7 sequence: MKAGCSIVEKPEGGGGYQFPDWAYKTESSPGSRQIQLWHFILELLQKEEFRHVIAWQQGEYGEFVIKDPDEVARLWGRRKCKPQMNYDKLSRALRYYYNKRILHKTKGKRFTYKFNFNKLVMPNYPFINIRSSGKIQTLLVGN
How it was run: as §1

Sequence of ETV6 (P41212 whole entry): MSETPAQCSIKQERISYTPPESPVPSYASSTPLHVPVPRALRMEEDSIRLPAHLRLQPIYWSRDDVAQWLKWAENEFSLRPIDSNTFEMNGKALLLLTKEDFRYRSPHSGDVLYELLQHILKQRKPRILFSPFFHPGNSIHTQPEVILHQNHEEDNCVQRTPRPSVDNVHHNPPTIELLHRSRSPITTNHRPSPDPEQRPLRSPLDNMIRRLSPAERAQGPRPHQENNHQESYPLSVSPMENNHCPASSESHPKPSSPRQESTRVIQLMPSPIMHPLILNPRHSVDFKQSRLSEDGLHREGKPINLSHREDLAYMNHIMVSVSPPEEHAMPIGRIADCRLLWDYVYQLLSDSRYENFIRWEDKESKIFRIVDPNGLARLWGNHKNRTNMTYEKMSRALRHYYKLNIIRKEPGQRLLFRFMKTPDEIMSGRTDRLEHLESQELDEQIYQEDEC

Sequence | binding signal (ERF) | binding signal (ETV3L) | binding signal (ETS2) | binding signal (SPDEF) | binding signal (ETV7) | binding signal (ELF5) | binding signal (ETV6) | binding signal (ETV3)
CAAGAA | 1.12 fold enrichment (6-mer frequency, TF over GST control) | 1.09 fold enrichment (6-mer frequency, TF over GST control) | 1.07 fold enrichment (6-mer frequency, TF over GST control) | 1.06 fold enrichment (6-mer frequency, TF over GST control) | 1.14 fold enrichment (6-mer frequency, TF over GST control) | 1.08 fold enrichment (6-mer frequency, TF over GST control) | 1.04 fold enrichment (6-mer frequency, TF over GST control) | 
CAATAG | 1.21 fold enrichment (6-mer frequency, TF over GST control) | 1.02 fold enrichment (6-mer frequency, TF over GST control) | 1.08 fold enrichment (6-mer frequency, TF over GST control) | 1.08 fold enrichment (6-mer frequency, TF over GST control) | 1.11 fold enrichment (6-mer frequency, TF over GST control) |  | 1.12 fold enrichment (6-mer frequency, TF over GST control) | 1.09 fold enrichment (6-mer frequency, TF over GST control)
ACACCT | 1.14 fold enrichment (6-mer frequency, TF over GST control) | 1.15 fold enrichment (6-mer frequency, TF over GST control) | 1.05 fold enrichment (6-mer frequency, TF over GST control) | 1.05 fold enrichment (6-mer frequency, TF over GST control) | 1.11 fold enrichment (6-mer frequency, TF over GST control) |  | 1.06 fold enrichment (6-mer frequency, TF over GST control) | 1.08 fold enrichment (6-mer frequency, TF over GST control)
CGATCG | 1.04 fold enrichment (6-mer frequency, TF over GST control) | 1.03 fold enrichment (6-mer frequency, TF over GST control) | 1.04 fold enrichment (6-mer frequency, TF over GST control) | 1.1 fold enrichment (6-mer frequency, TF over GST control) | 1 fold enrichment (6-mer frequency, TF over GST control) |  | 1.03 fold enrichment (6-mer frequency, TF over GST control) | 1.09 fold enrichment (6-mer frequency, TF over GST control)
ACAGAT | 1.06 fold enrichment (6-mer frequency, TF over GST control) | 1.01 fold enrichment (6-mer frequency, TF over GST control) | 1.03 fold enrichment (6-mer frequency, TF over GST control) | 1.05 fold enrichment (6-mer frequency, TF over GST control) | 1.12 fold enrichment (6-mer frequency, TF over GST control) |  |  | 1.02 fold enrichment (6-mer frequency, TF over GST control)
AGCAGC | 1.08 fold enrichment (6-mer frequency, TF over GST control) | 1.09 fold enrichment (6-mer frequency, TF over GST control) | 1.2 fold enrichment (6-mer frequency, TF over GST control) | 1.02 fold enrichment (6-mer frequency, TF over GST control) | 1.19 fold enrichment (6-mer frequency, TF over GST control) |  | 1.04 fold enrichment (6-mer frequency, TF over GST control) | 1.08 fold enrichment (6-mer frequency, TF over GST control)
TGACTA | 1.14 fold enrichment (6-mer frequency, TF over GST control) | 1.08 fold enrichment (6-mer frequency, TF over GST control) | 1.04 fold enrichment (6-mer frequency, TF over GST control) | 1.08 fold enrichment (6-mer frequency, TF over GST control) | 1.07 fold enrichment (6-mer frequency, TF over GST control) |  | 1.15 fold enrichment (6-mer frequency, TF over GST control) | 1.05 fold enrichment (6-mer frequency, TF over GST control)
CGAGCT | 1.09 fold enrichment (6-mer frequency, TF over GST control) | 1.02 fold enrichment (6-mer frequency, TF over GST control) | 1.07 fold enrichment (6-mer frequency, TF over GST control) | 1.04 fold enrichment (6-mer frequency, TF over GST control) | 1.02 fold enrichment (6-mer frequency, TF over GST control) |  | 1.01 fold enrichment (6-mer frequency, TF over GST control) | 1.06 fold enrichment (6-mer frequency, TF over GST control)
ATACCA | 1.06 fold enrichment (6-mer frequency, TF over GST control) | 1.08 fold enrichment (6-mer frequency, TF over GST control) | 1.06 fold enrichment (6-mer frequency, TF over GST control) | 1 fold enrichment (6-mer frequency, TF over GST control) | 1.02 fold enrichment (6-mer frequency, TF over GST control) | 1.03 fold enrichment (6-mer frequency, TF over GST control) | 1.01 fold enrichment (6-mer frequency, TF over GST control) | 
TTACGC | 1.15 fold enrichment (6-mer frequency, TF over GST control) | 1.05 fold enrichment (6-mer frequency, TF over GST control) | 1.1 fold enrichment (6-mer frequency, TF over GST control) | 1.08 fold enrichment (6-mer frequency, TF over GST control) | 1.02 fold enrichment (6-mer frequency, TF over GST control) |  | 1.11 fold enrichment (6-mer frequency, TF over GST control) | 1.16 fold enrichment (6-mer frequency, TF over GST control)
TAGAAA | 1.04 fold enrichment (6-mer frequency, TF over GST control) | 1.08 fold enrichment (6-mer frequency, TF over GST control) | 1.08 fold enrichment (6-mer frequency, TF over GST control) | 1.04 fold enrichment (6-mer frequency, TF over GST control) | 1.12 fold enrichment (6-mer frequency, TF over GST control) |  | 1.06 fold enrichment (6-mer frequency, TF over GST control) | 1.05 fold enrichment (6-mer frequency, TF over GST control)
CTATCG | 1.28 fold enrichment (6-mer frequency, TF over GST control) | 1.07 fold enrichment (6-mer frequency, TF over GST control) | 1.04 fold enrichment (6-mer frequency, TF over GST control) | 1.04 fold enrichment (6-mer frequency, TF over GST control) | 1.19 fold enrichment (6-mer frequency, TF over GST control) |  | 1.07 fold enrichment (6-mer frequency, TF over GST control) | 1.1 fold enrichment (6-mer frequency, TF over GST control)
TTAGAA | 1.1 fold enrichment (6-mer frequency, TF over GST control) | 1.07 fold enrichment (6-mer frequency, TF over GST control) | 1.08 fold enrichment (6-mer frequency, TF over GST control) | 1 fold enrichment (6-mer frequency, TF over GST control) | 1.08 fold enrichment (6-mer frequency, TF over GST control) |  | 1.15 fold enrichment (6-mer frequency, TF over GST control) | 1.06 fold enrichment (6-mer frequency, TF over GST control)
TTTAGG | 1.22 fold enrichment (6-mer frequency, TF over GST control) | 1.02 fold enrichment (6-mer frequency, TF over GST control) | 1.11 fold enrichment (6-mer frequency, TF over GST control) | 1.09 fold enrichment (6-mer frequency, TF over GST control) | 1.19 fold enrichment (6-mer frequency, TF over GST control) |  | 1.19 fold enrichment (6-mer frequency, TF over GST control) | 1.07 fold enrichment (6-mer frequency, TF over GST control)
CTGAGC | 1.06 fold enrichment (6-mer frequency, TF over GST control) | 1.14 fold enrichment (6-mer frequency, TF over GST control) | 1.15 fold enrichment (6-mer frequency, TF over GST control) | 1.16 fold enrichment (6-mer frequency, TF over GST control) | 1.16 fold enrichment (6-mer frequency, TF over GST control) |  | 1.16 fold enrichment (6-mer frequency, TF over GST control) | 1.01 fold enrichment (6-mer frequency, TF over GST control)
GGTGTT | 1.14 fold enrichment (6-mer frequency, TF over GST control) | 1.07 fold enrichment (6-mer frequency, TF over GST control) | 1.08 fold enrichment (6-mer frequency, TF over GST control) | 1.1 fold enrichment (6-mer frequency, TF over GST control) | 1.01 fold enrichment (6-mer frequency, TF over GST control) |  | 1.1 fold enrichment (6-mer frequency, TF over GST control) | 1.05 fold enrichment (6-mer frequency, TF over GST control)
